# Reference: PubChem BioAssay (NCI)
# This is part of a sample that, as a whole, favours compounds with a hit. Of some 79,000 tested, about 15% had one in any assay. Unmarked numbers belong to inactive results. Activity calls are given as the source filed them. Cut-off read from the data, not from the text of the source: active = growth inhibition above about 70%; inactive = the rest.
# Legend:
# [1] = NCI Yeast Anticancer Drug Screen. Data for the mlh1 strain (AID 171);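 note: 0% = growth of vehicle-treated control cultures of the same strain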; settings: S. cerevisiae mlh1 strain growth inhibition, hits give high values
# In short: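 Growth of the mutant yeast strain after compound exposure, expressed as inhibition relative to vehicle-only controls.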
# [2] = NCI Yeast Anticancer Drug Screen. Data for the sgs1 strain (AID 173);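 note: 0% = growth of vehicle-only control cultures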; settings: S. cerevisiae sgs1 mutant, hits give high values
# In short: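 Growth of a yeast strain bearing a defined genetic alteration is measured after compound treatment. Inhibition is expressed relative to vehicle-only controls.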
# [3] = NCI Yeast Anticancer Drug Screen. Data for the mlh1 rad18 strain (AID 175); settings: S. cerevisiae mlh1 rad18 strain growth inhibition, hits give high values
# In short: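 Read-out is yeast growth inhibition, calculated against vehicle-only controls. The compound was applied to a strain engineered with DNA damage repair alterations.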
# [4] = NCI Yeast Anticancer Drug Screen. Data for the rad18 strain (AID 177); settings: S. cerevisiae rad18 mutant growth inhibition, hits give high values
# In short: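 Growth of the mutant yeast strain after compound exposure, normalised to vehicle-only cultures.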
# [5] = NCI Yeast Anticancer Drug Screen. Data for the rad52 strain (AID 147);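 note: 0% = growth of vehicle-treated control cultures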; settings: S. cerevisiae rad52 mutant growth inhibition, hits give high values
# In short: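 Compounds are applied to a genetically defined yeast strain lacking normal DNA damage repair, and inhibition of growth is expressed relative to cultures given vehicle only.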
# [6] = NCI Yeast Anticancer Drug Screen. Data for the wt1 strain (AID 149);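 note: 0% = growth of vehicle-treated wt1 cultures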; settings: S. cerevisiae wt1 strain (SPY 50644) growth inhibition, hits give high values
# In short: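 wt1 strain grown with compound or vehicle; inhibition taken from the growth difference.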
# [7] = NCI Yeast Anticancer Drug Screen. Data for the rad50EPP+ strain (AID 151);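 note: 0% = growth of vehicle-treated control cultures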; settings: S. cerevisiae rad50 mutant strain, hits give high values
# In short: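 Compounds were applied to the rad50EPP+ yeast strain, which bears a defined DNA repair alteration, and growth inhibition was determined relative to vehicle-treated cultures.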
# [8] = NCI Yeast Anticancer Drug Screen. Data for the mgt1 strain (AID 153); settings: S. cerevisiae mgt1 mutant growth inhibition, hits give high values
# In short: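 Strain: mgt1 yeast, one of a set carrying defined DNA damage repair or cell cycle control alterations. Compound-treated growth compared with vehicle.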
# [9] = NCI Yeast Anticancer Drug Screen. Data for the rad50 strain (AID 155);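 note: 0% = growth of vehicle-only cultures of the same strain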; settings: S. cerevisiae rad50 strain growth inhibition, hits give high values
# In short: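 DNA repair mutant yeast, compound exposure, growth read-out; inhibition is taken relative to vehicle.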
# [10] = NCI Yeast Anticancer Drug Screen. Data for the mec2-1 strain (AID 157); settings: S. cerevisiae mec2-1 strain, hits give high values
# In short: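 Strain: mec2-1 (DNA repair/cell cycle alteration). Compound exposure, then growth measured; inhibition expressed relative to vehicle.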
# [11] = NCI Yeast Anticancer Drug Screen. Data for the rad14 strain (AID 159);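 note: 0% = growth of vehicle-treated control cultures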; settings: S. cerevisiae rad14 strain growth inhibition, hits give high values
# In short: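 DNA repair-defective yeast, compound-exposed; % growth inhibition derived by comparison with vehicle-treated controls.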
# [12] = NCI Yeast Anticancer Drug Screen. Data for the sgs1 mgt1 strain (AID 161);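 note: 0% = growth of cultures given vehicle only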; settings: S. cerevisiae sgs1 mgt1 strain, hits give high values
# In short: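 Inhibition of yeast growth, normalised to vehicle-treated controls, is reported for a strain bearing genetic alterations in DNA damage repair.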
# [13] = NCI Yeast Anticancer Drug Screen. Data for the CLN2oe strain (AID 163);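 note: 0% = growth of vehicle-only control cultures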; settings: S. cerevisiae CLN2oe strain, hits give high values
# In short: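 Growth of a genetically modified yeast strain is measured after compound exposure and compared with cultures given vehicle alone.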
# [14] = NCI Yeast Anticancer Drug Screen. Data for the bub3 strain (AID 167); settings: S. cerevisiae bub3 mutant strain, hits give high values
# In short: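 In this screen, a yeast mutant lacking normal mitotic checkpoint function is challenged with compound. Relative growth versus vehicle gives the inhibition value.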
# [15] = NCI Yeast Anticancer Drug Screen. Data for the wt2 strain (AID 169);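 note: 0% = growth of vehicle-treated yeast cultures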; settings: S. cerevisiae wt2 strain growth inhibition, hits give high values
# In short: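 This strain belongs to a panel of yeast strains with defined genetic alterations in DNA damage repair or cell cycle control. Compounds are applied, and growth inhibition is measured against vehicle-treated cultures.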
# [16] = at 5.0 µM (retest, dose inferred, filed as 0.5)
# [17] = at 50.0 µM (retest, dose inferred, filed as 5.0)
smiles,measurement,setting,value
COc1cc(C2C3=C(COC3=O)Oc3cc4c(cc32)OCO4)cc(OC)c1O (stereo not drawn),growth inhibition,[1]; at 1.2 µM,3%
same,growth inhibition,[1]; at 3.7 µM,0%
same,growth inhibition,[1]; at 11.0 µM,8%
same,growth inhibition,[1]; at 33.0 µM,10%
same,growth inhibition,[1]; at 100.0 µM,10%
same,growth inhibition,[2]; at 1.2 µM,13%
same,growth inhibition,[2]; at 3.7 µM,10%
same,growth inhibition,[2]; at 11.0 µM,22%
same,growth inhibition,[2]; at 33.0 µM,26%
same,growth inhibition,[2]; at 100.0 µM,28%
same,growth inhibition,[3]; [16],-10%
same,growth inhibition,[3]; [17],58%
same,growth inhibition,[3]; at 50.0 µM,72.7% (active)
same,growth inhibition,[4]; at 1.2 µM,11%
same,growth inhibition,[4]; at 3.7 µM,11%
same,growth inhibition,[4]; at 11.0 µM,19%
same,growth inhibition,[4]; at 33.0 µM,9%
same,growth inhibition,[4]; at 100.0 µM,24%
O=C(NCCCCN(CCCNC(=O)C(F)(F)F)Cc1ccccc1)C(F)(F)F,growth inhibition,[5]; at 1.2 µM,30%
same,growth inhibition,[5]; at 3.7 µM,36%
same,growth inhibition,[5]; at 11.0 µM,31%
same,growth inhibition,[5]; at 33.0 µM,33%
same,growth inhibition,[5]; at 100.0 µM,35%
same,growth inhibition,[6]; at 1.2 µM,5%
same,growth inhibition,[6]; at 3.7 µM,9%
same,growth inhibition,[6]; at 11.0 µM,4%
same,growth inhibition,[6]; at 33.0 µM,6%
same,growth inhibition,[6]; at 100.0 µM,-10%
same,growth inhibition,[7]; at 1.2 µM,5%
same,growth inhibition,[7]; at 3.7 µM,-6%
same,growth inhibition,[7]; at 11.0 µM,4%
same,growth inhibition,[7]; at 33.0 µM,-2%
same,growth inhibition,[7]; at 100.0 µM,-18%
same,growth inhibition,[8]; at 1.2 µM,22%
same,growth inhibition,[8]; at 3.7 µM,33%
same,growth inhibition,[8]; at 11.0 µM,32%
same,growth inhibition,[8]; at 33.0 µM,26%
same,growth inhibition,[8]; at 100.0 µM,7%
same,growth inhibition,[9]; at 1.2 µM,32%
same,growth inhibition,[9]; at 3.7 µM,33%
same,growth inhibition,[9]; [16],39%
same,growth inhibition,[9]; at 11.0 µM,40%
same,growth inhibition,[9]; at 33.0 µM,33%
same,growth inhibition,[9]; [17],90% (active)
same,growth inhibition,[9]; at 50.0 µM,-5.5%
same,growth inhibition,[9]; at 100.0 µM,27%
same,growth inhibition,[10]; at 1.2 µM,14%
same,growth inhibition,[10]; at 3.7 µM,11%
same,growth inhibition,[10]; [16],14%
same,growth inhibition,[10]; at 11.0 µM,14%
same,growth inhibition,[10]; at 33.0 µM,0%
same,growth inhibition,[10]; [17],75% (active)
same,growth inhibition,[10]; at 50.0 µM,-9.05%
same,growth inhibition,[10]; at 100.0 µM,-13%
same,growth inhibition,[11]; at 1.2 µM,16%
same,growth inhibition,[11]; at 3.7 µM,16%
same,growth inhibition,[11]; at 11.0 µM,15%
same,growth inhibition,[11]; at 33.0 µM,11%
same,growth inhibition,[11]; at 100.0 µM,-10%
same,growth inhibition,[12]; [16],-19%
same,growth inhibition,[12]; [17],-11%
same,growth inhibition,[12]; at 50.0 µM,-5.75%
same,growth inhibition,[13]; at 1.2 µM,13%
same,growth inhibition,[13]; at 3.7 µM,3%
same,growth inhibition,[13]; at 11.0 µM,6%
same,growth inhibition,[13]; at 33.0 µM,12%
same,growth inhibition,[13]; at 100.0 µM,-3%
same,growth inhibition,[14]; at 1.2 µM,11%
same,growth inhibition,[14]; at 3.7 µM,0%
same,growth inhibition,[14]; [16],7%
same,growth inhibition,[14]; at 11.0 µM,0%
same,growth inhibition,[14]; at 33.0 µM,-7%
same,growth inhibition,[14]; [17],0%
same,growth inhibition,[14]; at 50.0 µM,-14%
same,growth inhibition,[14]; at 100.0 µM,0%
same,growth inhibition,[15]; at 1.2 µM,-4%
same,growth inhibition,[15]; at 3.7 µM,-6%
same,growth inhibition,[15]; at 11.0 µM,2%
same,growth inhibition,[15]; at 33.0 µM,-12%
same,growth inhibition,[15]; at 100.0 µM,-12%
same,growth inhibition,[1]; at 1.2 µM,22%
same,growth inhibition,[1]; at 3.7 µM,33%
same,growth inhibition,[1]; at 11.0 µM,32%
same,growth inhibition,[1]; at 33.0 µM,26%
same,growth inhibition,[1]; at 100.0 µM,7%
same,growth inhibition,[2]; at 1.2 µM,40%
same,growth inhibition,[2]; at 3.7 µM,41%
same,growth inhibition,[2]; at 11.0 µM,44%
same,growth inhibition,[2]; at 33.0 µM,15%
same,growth inhibition,[2]; at 100.0 µM,36%
same,growth inhibition,[3]; [16],19%
same,growth inhibition,[3]; [17],24%
same,growth inhibition,[3]; at 50.0 µM,-63%
same,growth inhibition,[4]; at 1.2 µM,13%
same,growth inhibition,[4]; at 3.7 µM,12%
same,growth inhibition,[4]; at 11.0 µM,21%
same,growth inhibition,[4]; at 33.0 µM,14%
same,growth inhibition,[4]; at 100.0 µM,-7%
